System: T1, LOK
T1 construct: gene STK10
Conditions: concentration: 1 μM, replicates: in singlicate; n = 1
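Note: KINOMEscan kinase panel screen.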

| Structure (SMILES) | %Inh |
| --- | --- |
| CNc1nccc(-c2c(-c3ccc(F)cc3)ncn2C2CCN(C)CC2)n1 [SB-222903] | 3% |
| CCn1c(-c2ccncc2)nc2cnccc21 [SB-735216] | 0% |
| Clc1cc(Nc2ncnc3cc[nH]c23)ccc1OCc1ccccn1 | 30% |
| CN1CCC(n2cnc(-c3ccc(F)cc3)c2-c2ccnc(NC3CCNCC3)n2)CC1 [SB-229482] | 0% |
| Fc1ccc(-c2ncn(CCCNCc3ccccc3)c2-c2ccncc2)cc1 | 19% |
| Cc1ccc(NC(=O)c2cccc(C#N)c2)cc1-c1ccc(C(=O)Nc2ccncc2)cc1 [GSK1398463] | 0% |
| O=C(c1ccc(-c2cc(-c3c[nH]nc3-c3ccccn3)ccn2)cc1)N1CCCC1 [GW792479] | 0% |
| Cl.c1ccc(Cn2ccc3cc(Nc4ncnc5ccccc45)ccc32)cc1 [GW275568] | 32% |
| CS(=O)(=O)CCNCc1ccc(-c2ccc3ncnc(Nc4ccc(OCc5ccccc5)c(Cl)c4)c3c2)o1.Cl [GW574783] | 58% |
| CCC(CC)(CC)n1cnc2c(N)ncnc21 [SKF-97620] | 23% |
| CC(C)(C)OC(=O)NC1CCCN(c2cc(-c3ccc4c(N)n[nH]c4c3)nc(N)n2)C1 (stereo not drawn) [GSK2286096] | 0% |
| O=C(Nc1ccccc1F)NC1CCN(c2ccnc(Nc3ccc(F)cc3)n2)C1 (stereo not drawn) [GSK1379722] | 0% |
| Cl.c1ccc(Cn2ncc3cc(Nc4ncnc5ccccc45)ccc32)cc1 [GW273749] | 0% |
| CC(=O)Nc1n[nH]c2ncc(-c3ccccc3)cc12 [SB-548492] | 0% |
| Cc1cc(N2CCC(NS(=O)(=O)c3ccc(F)cc3)CC2)nc(Nc2cccc(C#N)c2)n1.O=C(O)C(F)(F)F [GSK1653537] | 0% |
| N#Cc1ccc(Oc2ccc(Nc3ncnc4cc[nH]c34)cc2Cl)cc1 | 18% |
| CCc1nc(-c2cccc(N(C)S(=O)(=O)c3ccccc3)c2)c(-c2ccnc(Nc3ccc(N4CCN(C(C)=O)CC4)nc3)n2)s1 [GSK1645895] | 15% |
| CNc1nccc(-c2c(-c3ccc(F)cc3)ncn2CCCN2CCOCC2)n1 [SB-222516] | 0% |

| Structure (SMILES) | %Inh |
| --- | --- |
| Cc1ccc(C)c(NC(=O)NCCNc2ccnc(Nc3ccc(F)cc3)n2)c1 [GSK1379878] | 0% |
| Cc1cccc(-c2nc(Nc3ccc4[nH]nnc4c3)c3ccccc3n2)n1 [GW867587] | 0% |
| COc1ccc(Nc2nccc(N3CCC(NC(=O)c4cccc(NC(C)=O)c4)C3)n2)cc1 (stereo not drawn) [GSK1379732] | 0% |
| CSc1ccc(NC2=C(c3ccccc3Cl)C(=O)NC2=O)cc1 [SB-342411] | 2% |
| C[C@@H]1CCN(C(=O)CO)C[C@@H]1N(C)c1ncnc2[nH]ccc12 | 5% |
| CSc1nn2c(=O)cc(N3CCOCC3)nc2n1Cc1cccc(Cl)c1Cl [GSK2347225] | 0% |
| COc1ccc(-c2oc3ncnc(N)c3c2-c2ccc(OC)cc2)cc1 [SB-589132] | 0% |
| COc1ccc(NC(=O)c2ccc(-c3cc(-c4nnc(C)o4)ccc3C)cc2)cc1 [GW595885] | 0% |
| COC(=O)c1c(-c2ccccc2)c2cc(Cl)ccc2c(=O)n1Cc1ccc(S(C)(=O)=O)cc1 | 4% |
| CS(=O)(=O)CCNCc1nc(-c2ccc3ncnc(Nc4ccc(OCc5cccc(F)c5)c(Cl)c4)c3c2)cs1.Cl [GW583340] | 20% |
| Cc1ccc(O)cc1Nc1cc(C(F)(F)F)nc2ccc(-c3ccncc3)cc12 [GW630823] | 5% |
| Nc1nc(-c2ccc3c(N)n[nH]c3c2)cc(N2CCC[C@@H](C(=O)Nc3ccccc3)C2)n1.O=C(O)C(F)(F)F.O=C(O)C(F)(F)F [GSK2288359] | 0% |
| CN1c2ccc(-c3ccc(C(=O)NCCO)cc3)cc2-c2[nH]ncc2S1(=O)=O | 31% |
| Oc1ccc2ncnc(Nc3ccc(OCc4ccccc4)cc3)c2c1 [GI262866] | 0% |
| Nc1nc(-c2ccccn2)c(-c2ccnc3ccccc23)s1 [GW548057] | 0% |
| FC(F)(F)c1ccc(-c2cc(-c3c[nH]nc3-c3ccccn3)ccn2)cc1 [GW599550] | 0% |
| Cn1cc(-c2ccc3c(c2)CCN3C(=O)Cc2cccc(C(F)(F)F)c2)c2c(N)ncnc21 [GSK2606414] | 0% |
| NC(=O)c1sc(-n2cnc3ccccc32)cc1OCc1ccccc1F [GSK1024306] | 63% |
